In PubChem BioAssay (NCI) one finds growth data, which are given here for 8 compounds.

About 83,000 compounds went through this panel and 20% of them were active in at least one assay; those are over-represented in the sample as a whole.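 Plates (96-well) were seeded with cells, treated with compound at one concentration, and incubated for 48 hours before percent growth was determined.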 Values without a mark were called inactive. Calls of active or inactive are those of the source. How the source made its calls: active means growth percent below 10; inactive means the rest.

Assay in all cases: NCI-60 one-dose screen, 48 h (100 = growth as untreated, 0 = no growth, -100 = all killed)
The test system of one experiment is EKVX NSCLC. As to conditions: 10 µM unless noted.
The subject of another experiment is SN12C renal. As to conditions: 10 µM unless noted.
For another experiment, the system named is UO-31 renal. As to conditions: 10 µM unless noted.
The test system of the next experiment is TK-10 renal. As to conditions: 10 µM unless noted.
Another experiment relates to ACHN renal. The following applies: 10 µM unless noted.
For a further experiment, the system named is CAKI-1 renal. As to conditions: 10 µM unless noted.
The subject of the next experiment is A498 renal. As to conditions: 10 µM unless noted.
The subject of the next experiment is CCRF-CEM leukemia. As to conditions: 10 µM unless noted.
In a further experiment the test system is MOLT-4 leukemia. As to conditions: 10 µM unless noted.
In a further experiment the test system is SR leukemia. As to conditions: 10 µM unless noted.
A further experiment relates to RPMI-8226 leukemia. As to conditions: 10 µM unless noted.
The test system of another experiment is OVCAR-8 ovarian. The following applies: 10 µM unless noted.
The test system of a further experiment is OVCAR-5 ovarian. The following applies: 10 µM unless noted.
In the next experiment the test system is OVCAR-4 ovarian. The following applies: 10 µM unless noted.
In a further experiment the test system is SK-OV-3 ovarian. As to conditions: 10 µM unless noted.
A further experiment has as its system IGROV1 ovarian. The following applies: 10 µM unless noted.
The subject of another experiment is OVCAR-3 ovarian. As to conditions: 10 µM unless noted.
The next experiment has as its system HS 578T breast. The following applies: 10 µM.
The next experiment concerns NCI/ADR-RES ovarian. As to conditions: 10 µM unless noted.

In the case of `Nc1ccc(S(=O)(=O)O)c2cc(S(=O)(=O)O)cc(O)c12`, the growth was 101% with EKVX NSCLC; 102% with SN12C renal; 107% in the experiment with UO-31 renal; 105% in the experiment on TK-10 renal; 104% in the experiment on ACHN renal; 100% in the experiment with CAKI-1 renal. Moreover, the growth in the experiment on A498 renal was 107%; in the experiment with CCRF-CEM leukemia it was 102%; in the experiment with MOLT-4 leukemia, 101%; in the experiment on SR leukemia, 105%; in the experiment on RPMI-8226 leukemia it was 102%; in the experiment on OVCAR-8 ovarian it was 105%. Besides, the growth in the experiment on OVCAR-5 ovarian was 102%; in the experiment on OVCAR-4 ovarian, 109%; with SK-OV-3 ovarian, 101%; in the experiment with IGROV1 ovarian, 107%; in the experiment with OVCAR-3 ovarian, 113%; in the experiment on HS 578T breast, 103%.

`O=C(Cn1ccc2ccccc21)Nc1ccc(-c2nc3ccccc3s2)cc1`: the growth is 107% in the experiment on EKVX NSCLC; 101% in the experiment on SN12C renal; 92.4% in the experiment on UO-31 renal; 104% in the experiment with TK-10 renal; 111% with ACHN renal; 100% in the experiment with CAKI-1 renal. In addition, the growth is 99.1% in the experiment on A498 renal; 97% in the experiment on CCRF-CEM leukemia; 94.5% in the experiment on MOLT-4 leukemia; 95.5% in the experiment on SR leukemia; 100% with RPMI-8226 leukemia; 105% in the experiment on OVCAR-8 ovarian. The growth in the experiment on OVCAR-5 ovarian is 104%; in the experiment with OVCAR-4 ovarian it was 103%; in the experiment on SK-OV-3 ovarian, 102%; in the experiment with IGROV1 ovarian it was 73.8%; in the experiment with OVCAR-3 ovarian, 102%; in the experiment on HS 578T breast, 97.7%. In the experiment on NCI/ADR-RES ovarian, the growth was 100%.

Consider `Oc1ccc(C(c2ccc(O)cc2)C(Cl)(Cl)Cl)cc1`, for which the growth is 82.5% with EKVX NSCLC; 84.8% in the experiment on SN12C renal; 75.3% in the experiment with UO-31 renal; 105% in the experiment with TK-10 renal; 92.3% in the experiment with ACHN renal; 105% in the experiment on CAKI-1 renal. Also, the growth in the experiment on A498 renal is 87.5%; in the experiment on CCRF-CEM leukemia it was 76.5%; in the experiment with MOLT-4 leukemia, 70.5%; with SR leukemia, 87.8%; in the experiment on RPMI-8226 leukemia, 83.4%; in the experiment on OVCAR-8 ovarian, 103%. The growth in the experiment on OVCAR-5 ovarian was 88.5%; in the experiment with OVCAR-4 ovarian, 94.2%; in the experiment with SK-OV-3 ovarian it was 118%; in the experiment with IGROV1 ovarian, 93%; in the experiment with OVCAR-3 ovarian, 105%; in the experiment with HS 578T breast it was 88.3%. For the same compound, the growth in the experiment on NCI/ADR-RES ovarian is 94.9%.

Turning to `CC(C)c1cc(CNc2nc(Nc3cc(C4CC4)[nH]n3)cc(N3CCN(C)CC3)n2)on1`, the growth in the experiment on EKVX NSCLC is 7.39% (active); with SN12C renal, 9.72% (active); with UO-31 renal it was -2.19% (active); in the experiment on TK-10 renal, -16.4% (active); in the experiment with ACHN renal, 8.49% (active); with CAKI-1 renal, 4.85% (active). Besides, the growth was -78.5% (active) with A498 renal; 8.07% (active) with CCRF-CEM leukemia; 0.889% (active) in the experiment on MOLT-4 leukemia; -5.3% (active) in the experiment on SR leukemia; -13.3% (active) in the experiment with RPMI-8226 leukemia; 6.51% (active) with OVCAR-8 ovarian. In addition, the growth was 18.5% with OVCAR-5 ovarian; -8.07% (active) in the experiment on OVCAR-4 ovarian; 0.435% (active) with SK-OV-3 ovarian; 8.34% (active) in the experiment with IGROV1 ovarian; 15.5% in the experiment on OVCAR-3 ovarian; 39.2% in the experiment with NCI/ADR-RES ovarian.

Consider `CC(C)(C)c1ccc(Cn2cc(CSc3nc4ccccc4s3)nn2)cc1`, for which the growth in the experiment on EKVX NSCLC is 98.3%; with SN12C renal, 90.8%; with UO-31 renal, 65.2%; with TK-10 renal, 88.7%; with ACHN renal, 97.2%; in the experiment with CAKI-1 renal, 82.9%. In addition, the growth is 87% in the experiment on A498 renal; 95% in the experiment with CCRF-CEM leukemia; 95.7% in the experiment on MOLT-4 leukemia; 98.7% in the experiment with SR leukemia; 97.2% in the experiment with RPMI-8226 leukemia; 92% in the experiment on OVCAR-8 ovarian. Also, the growth in the experiment on OVCAR-5 ovarian was 94.4%; with OVCAR-4 ovarian it was 97.5%; in the experiment on SK-OV-3 ovarian it was 96.6%; in the experiment with IGROV1 ovarian, 90.7%; in the experiment on OVCAR-3 ovarian, 107%; in the experiment with HS 578T breast it was 93.7%. Moreover, the growth in the experiment with NCI/ADR-RES ovarian was 92.8%.

Consider `CCN(CC)CCOc1ccc(/C(=C(\C)c2ccc(Cl)cc2)c2ccc(Cl)cc2)cc1`, for which the growth with EKVX NSCLC was 88.6%; in the experiment with SN12C renal, 76.5%; with UO-31 renal, 64.8%; with TK-10 renal, 87.6%; in the experiment with ACHN renal, 94.5%; in the experiment with CAKI-1 renal, 83.4%. Further, the growth with A498 renal was 79.6%; with CCRF-CEM leukemia, 43.1%; in the experiment with MOLT-4 leukemia, 50.7%; with SR leukemia it was 0.594% (active); in the experiment on RPMI-8226 leukemia, 14.5%; with OVCAR-8 ovarian, 82.7%. The growth in the experiment with OVCAR-5 ovarian was 80.2%; in the experiment with OVCAR-4 ovarian, 78.8%; in the experiment with SK-OV-3 ovarian, 103%; in the experiment with IGROV1 ovarian it was 80%; in the experiment with OVCAR-3 ovarian it was 83%; with HS 578T breast, 77.5%. In addition, in the experiment on NCI/ADR-RES ovarian, the growth is 81.5%.

Regarding `Cc1ccc(N)cc1CN1C(=O)c2ccccc2C1=O`, the growth with EKVX NSCLC was 105%; with SN12C renal, 103%; with UO-31 renal it was 70.1%; in the experiment with TK-10 renal it was 88.3%; with ACHN renal, 106%; in the experiment on CAKI-1 renal it was 105%. Also, the growth is 96.5% in the experiment on A498 renal; 92.4% with CCRF-CEM leukemia; 94.9% with MOLT-4 leukemia; 87.4% in the experiment with SR leukemia; 99.3% in the experiment with RPMI-8226 leukemia; 101% in the experiment on OVCAR-8 ovarian. Also, the growth was 104% with OVCAR-5 ovarian; 110% in the experiment on OVCAR-4 ovarian; 94.2% in the experiment with SK-OV-3 ovarian; 105% in the experiment with IGROV1 ovarian; 117% with OVCAR-3 ovarian; 106% in the experiment on HS 578T breast. In addition, the growth in the experiment with NCI/ADR-RES ovarian is 107%.

With `COC(=O)Nc1nc2ccc(C(=O)c3ccc(N(C)C4COC4)cc3)cc2[nH]1`, the growth in the experiment on EKVX NSCLC was 26.9%; in the experiment with SN12C renal, 30.9%; with UO-31 renal it was 45.3%; with TK-10 renal, 66%; in the experiment on ACHN renal it was 39%; in the experiment on CAKI-1 renal it was 31.2%. The growth in the experiment with A498 renal was 10%; in the experiment with CCRF-CEM leukemia, 15.9%; in the experiment on MOLT-4 leukemia, 10.5%; in the experiment with SR leukemia, 14.4%; with RPMI-8226 leukemia, 22.5%; in the experiment on OVCAR-8 ovarian, 11%. The growth is 52.4% with OVCAR-5 ovarian; 57.2% in the experiment with OVCAR-4 ovarian; 6.93% (active) with SK-OV-3 ovarian; 28.5% with IGROV1 ovarian; 31.9% with OVCAR-3 ovarian; 12% in the experiment on NCI/ADR-RES ovarian.
